# Source: PubChem BioAssay (EPA / NIEHS)
# Where “and” joins values, the source holds several entries; their conditions need not be identical. Equal entries are not always repeated. Results filed as inconclusive are left out. Where a structure was tested more than once in an assay, its records may differ in their call. Calls of active or inactive are those of the source. Rule for the calls, unless noted: active = hit-call score of the fitted dose curve at least 0.9, where 1 is the maximum; inactive = score below 0.9.
# Assays:
# [1] = CCTE_Shafer_MEA_dev_spike_duration_mean: CCTE's Neural Network Formation Assay for Mean Spike Duration, Shafer Lab (AID 2284051);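 note: mean network spike duration pooled as area under curve over DIV 5 to 12 recordings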;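 for AC50: potency for a decrease in mean network spike duration versus DMSO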
# In short: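 Readout is the average length of network spikes, clustered firing across electrodes, summed over DIV 5, 7, 9 and 12 as area under the curve. Neurons from rat cortex developed networks on MEA plates under continuous 12-day exposure.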
# [2] = CCTE_Shafer_MEA_dev_network_spike_duration_std: CCTE's Neural Network Formation Assay for Standard Deviation of Network Spike Duration, Shafer Lab (AID 2284052);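 note: area under curve of spike duration SD across recording days 5 to 12; hits are decreases in network spike duration SD versus DMSO vehicle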
# In short: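 Read-out is the trapezoidal area-under-the-curve across recordings made on days 5, 7, 9 and 12, fitted in the negative direction against DMSO baseline. Neurons were primary rat cortical cells treated from day 0, with treatment renewed at each feed.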
# [3] = CCTE_Shafer_MEA_dev_per_network_spike_spike_number_mean: CCTE's Neural Network Formation Assay for Mean Number of Spikes in a Network Spike, Shafer Lab (AID 2284053);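 for AC50: fitted as decrease in spikes per network spike relative to DMSO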
# In short: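 Continuous twelve-day exposure of developing rat cortical networks grown over 16 microelectrodes per well; spontaneous firing is captured at four time points, and the per-network-spike spike number is integrated over development by trapezoidal AUC.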
# [4] = CCTE_Shafer_MEA_dev_per_network_spike_spike_percent: CCTE's Neural Network Formation Assay for Percent of Spikes in a Network Spike, Shafer Lab (AID 2284054)
# In short: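 Metric: fraction of spikes falling in a 0.05 s window at network-spike peaks. Recordings were made on days 5, 7, 9 and 12 and collapsed by trapezoidal AUC. Cultures were rat cortical neurons on MEA plates, dosed continuously from plating, re-dosed at media changes.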
# [5] = CCTE_Shafer_MEA_dev_LDH: CCTE's Lactate Dehydrogenase Assay for Cytotoxicity in the Neural Network Formation Assay, Shafer Lab (AID 2284068; active = hit-call score of the fitted dose curve at least 0.9, where 1 is the maximum;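 note: exposure for twelve days from plating with re-dosing on DIV 5 and 9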)
# In short: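 Cytotoxicity companion to network-formation recordings: rat cortical neurons received compound over 12 days of development, re-dosed at DIV 5 and 9 feeds. Viability was inferred from LDH enzyme activity relative to DMSO.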
# [6] = CCTE_Shafer_MEA_dev_AB: CCTE's Alamar Blue Assay for Cytotoxicity in the Neural Network Formation Assay, Shafer Lab (AID 2284083; active = hit-call score of the fitted dose curve at least 0.9, where 1 is the maximum;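 note: twelve days of exposure from plating with re-dosing on DIV 5 and 9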)
# In short: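 Fluorescent resazurin reduction serves as the viability read-out, with DMSO as negative control and baseline. Cells were primary rat cortical neurons grown on MEA plates and dosed from day 0 to day 12, treatment renewed on DIV 5 and 9.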
# [7] = CCTE_Shafer_MEA_acute_AB: CCTE's Alamar Blue Assay for Cytotoxicity in the Neural Acute Assay, Shafer Lab (AID 2284069; active = hit-call score of the fitted dose curve at least 0.9, where 1 is the maximum;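 note: active compounds lower the viability signal compared with DMSO wells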)
# In short: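 Metabolic activity in chemically exposed rat cortical neurons (MEA cultures, day 13/15 post-plating) measured via CellTiter Blue resazurin reduction, 544/590 nm fluorescence; fitted relative to DMSO, with signal loss indicating reduced viability.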
# [8] = CCTE_Shafer_MEA_acute_LDH: CCTE's Lactate Dehydrogenase Assay for Cytotoxicity in the Neural Acute Assay, Shafer Lab (AID 2284086; active = hit-call score of the fitted dose curve at least 0.9, where 1 is the maximum;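 note: active means LDH release rises above DMSO vehicle level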)
# In short: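 LDH released during 40 min compound exposure of primary rat cortical cultures, quantified by absorbance at 490 nm in collected medium. Fitting direction positive versus DMSO vehicle.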
# DIO2 (gene 1734) = assay: CCTE_GLTED_hDIO2: CCTE's human Deiodinase 2 (DIO2) Inhibition Assay, Great Lakes Toxicology and Ecology Division (GLTED) Lab (AID 2284050; active = hit-call score of the fitted dose curve at least 0.9, where 1 is the maximum)
# In short: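 Iodide released by human deiodinase 2 over 3 h with test chemical, measured spectrophotometrically via Sandell-Kolthoff cerium/arsenic reaction. Run n=3; inhibition referenced to DMSO.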
# DIO3 (gene 1735) = assay: CCTE_GLTED_hDIO3: CCTE's human Deiodinase 3 (DIO3) Inhibition Assay, Great Lakes Toxicology and Ecology Division (GLTED) Lab (AID 2284055; active = hit-call score of the fitted dose curve at least 0.9, where 1 is the maximum;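 note: potency is for inhibition seen as loss of released iodide signal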)
# In short: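 Inhibition is read as reduced iodide release, measured spectrophotometrically by the Sandell-Kolthoff cerium/arsenic reaction. Adenovirus-expressed human DIO3 enzyme is exposed to chemical for 3 h, n=3 plates. Iodinated chemicals, nitrite, iron or thiocyanate may interfere.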
compound,measurement,setting,value
O=S(=O)(O)C(F)(F)C(F)(F)C(F)(F)C(F)(F)C(F)(F)C(F)(F)F,outcome,[1],inactive
same,outcome,[2],inactive
same,outcome,[3],inactive
same,outcome,[4],inactive
same,outcome,[5],inactive
same,outcome,[6],inactive
CC(c1ccc(O)cc1)(c1ccc(O)cc1)c1ccc(O)cc1,outcome,[7],inactive
CCCN(CCC)N=O,outcome,[7],inactive
same,outcome,[8],inactive
Clc1ccc(C(Cl)(Cl)Cl)cc1,AC50,DIO2 (gene 1734),61.7 µM (active)
same,AC50,DIO3 (gene 1735),73.1 µM (active)
same,outcome,[7],inactive
same,outcome,[8],inactive
Clc1ccc(C(c2ccccc2Cl)C(Cl)(Cl)Cl)cc1 (centres undefined),AC50,[1],2.76 µM (active)
same,outcome,[2],inactive
same,AC50,[3],0.215 µM (active)
same,AC50,[4],0.708 µM (active)
same,AC50,[5],2.38 µM (active)
same,AC50,[6],6.13 µM (active)
O=S(=O)(O)C(F)(F)C(F)(F)C(F)(F)C(F)(F)F,AC50,[1],50 µM (active)
same,outcome,[1],inactive
same,outcome,[2],inactive
same,AC50,[3],14.2 µM (active)
same,outcome,[3],inactive
same,outcome,[4],inactive
same,outcome,[5],inactive
O=C(N[C@H]1CN2CCC1CC2)c1cc2ccoc2cn1,outcome,[8],inactive
CCC(C)c1cc([N+](=O)[O-])cc([N+](=O)[O-])c1O (centres undefined),outcome,[8],inactive
ClC1=C(Cl)[C@]2(Cl)[C@@H]3[C@H]4C[C@H]([C@@H]5O[C@H]45)[C@@H]3[C@@]1(Cl)C2(Cl)Cl,outcome,[1],inactive
same,outcome,[2],inactive
same,outcome,[3],inactive
same,outcome,[4],inactive
same,outcome,[5],inactive
same,outcome,[7],inactive
CCOP(=S)(OCC)SCSC(C)(C)C,AC50,[1],13.9 µM (active) and 21.9 µM (active)
same,AC50,[2],16.2 µM (active)
same,outcome,[2],inactive
same,AC50,[3],23.4 µM (active) and 17.1 µM (active)
same,AC50,[4],23.1 µM (active) and 28.7 µM (active)
same,AC50,[5],15.1 µM (active) and 29.5 µM (active)
same,AC50,[6],18.7 µM (active) and 82.5 µM (active)
C=CC(N)=O,outcome,[1],inactive
same,outcome,[2],inactive
same,outcome,[3],inactive
same,outcome,[4],inactive
same,outcome,[5],inactive
same,outcome,[7],inactive
same,outcome,[6],inactive
same,outcome,[8],inactive
CO/C=C(/C(=O)OC)c1ccccc1COc1cccc(C(F)(F)F)n1,AC50,[1],212 nM (active) and 454 nM (active)
same,AC50,[2],246 nM (active) and 245 nM (active)
same,AC50,[3],218 nM (active) and 739 nM (active)
same,AC50,[4],245 nM (active) and 751 nM (active)
same,AC50,[5],122 nM (active) and 665 nM (active)
same,outcome,[7],inactive
same,AC50,[6],856 nM (active) and 1.12 µM (active)
same,outcome,[8],inactive
c1cc2ccc3cccc4ccc(c1)c2c34,outcome,[1],inactive
same,outcome,[2],inactive
same,outcome,[3],inactive
same,outcome,[4],inactive
same,outcome,[5],inactive
same,outcome,[6],inactive
O=C(O)C(F)(F)C(F)(F)C(F)(F)C(F)(F)C(F)(F)C(F)(F)C(F)(F)C(F)(F)F,AC50,DIO2 (gene 1734),46.1 µM (active)
same,outcome,[1],inactive
same,outcome,[2],inactive
same,outcome,[3],inactive
same,outcome,[4],inactive
same,outcome,[5],inactive
O=C(O)C(F)(F)C(F)(F)C(F)(F)C(F)(F)C(F)(F)F,outcome,[1],inactive
same,outcome,[2],inactive
same,outcome,[3],inactive
same,outcome,[4],inactive
same,outcome,[5],inactive
same,outcome,[7],inactive
same,outcome,[8],inactive
CC(C)C(=O)OCC(C)(C)C(OC(=O)C(C)C)C(C)C (centres undefined),outcome,[8],inactive
Nc1ccc(-c2ccc(N)cc2)cc1,outcome,[8],inactive
Oc1ccc(C(c2ccc(O)cc2)(C(F)(F)F)C(F)(F)F)cc1,AC50,DIO2 (gene 1734),128 µM (active)
same,AC50,[1],9.95 µM (active)
same,outcome,[1],inactive
same,outcome,[2],inactive
same,outcome,[3],inactive
same,outcome,[4],inactive
same,AC50,DIO3 (gene 1735),136 µM (active)
same,AC50,[5],10 µM (active) and 13.1 µM (active)
same,outcome,[7],inactive
same,AC50,[6],16 µM (active)
same,outcome,[6],inactive
CN(C)CCO,outcome,[7],inactive
same,outcome,[8],inactive
COc1ccc(O)c(C(C)(C)C)c1,outcome,[1],inactive
same,outcome,[2],inactive
same,outcome,[3],inactive
same,outcome,[4],inactive
same,outcome,[5],inactive
same,outcome,[7],inactive
same,outcome,[8],inactive
CCSC(=O)N(CC)C1CCCCC1,outcome,[7],inactive
same,outcome,[8],inactive
O=C(O)C(F)(F)C(F)(F)C(F)(F)C(F)(F)C(F)(F)C(F)(F)C(F)(F)C(F)(F)C(F)(F)F,AC50,DIO2 (gene 1734),100 µM (active) and 71.6 µM (active)
same,AC50,DIO3 (gene 1735),89.4 µM (active) and 74.2 µM (active)
ClC1=C(Cl)[C@]2(Cl)[C@@H]3[C@@H](Cl)[C@H]4O[C@H]4[C@@H]3C1(Cl)C2(Cl)Cl,AC50,[1],25.9 µM (active)
same,outcome,[2],inactive
same,AC50,[3],27.1 µM (active)
same,AC50,[4],26.1 µM (active)
same,AC50,[5],22.5 µM (active)
same,outcome,[7],inactive
same,AC50,[6],23.9 µM (active)
same,outcome,[8],inactive
ClC1=C(Cl)[C@]2(Cl)[C@@H]3[C@@H]4C[C@@H]([C@H]5O[C@@H]45)[C@@H]3[C@@]1(Cl)C2(Cl)Cl,AC50,[1],23.9 µM (active)
same,AC50,[2],3.38 µM (active)
same,outcome,[3],inactive
same,AC50,[4],15 µM (active)
same,AC50,[5],11.3 µM (active)
same,outcome,[7],inactive
same,AC50,[6],22.4 µM (active)
same,outcome,[8],inactive
CCC(C)(CC)c1cc(NC(=O)c2c(OC)cccc2OC)on1,outcome,[7],inactive
same,outcome,[8],inactive
CCCCCCCCCc1ccc(O)cc1,AC50,DIO2 (gene 1734),136 µM (active)
same,AC50,DIO3 (gene 1735),17.4 µM (active)
same,outcome,[7],inactive
same,outcome,[8],inactive
CC#Cc1cc(C)nc(Nc2ccccc2)n1,AC50,DIO2 (gene 1734),22.2 µM (active)
same,AC50,DIO3 (gene 1735),3.73 µM (active)
same,outcome,[7],inactive
same,outcome,[8],inactive
CCCCCCCCCC[N+](C)(C)CCCCCCCCCC,AC50,DIO2 (gene 1734),62.7 µM (active)
same,AC50,DIO3 (gene 1735),3.56 µM (active)
same,AC50,[7],20 µM (active)
same,AC50,[8],31.3 µM (active)
CCC(C)(c1ccc(O)cc1)c1ccc(O)cc1,AC50,[1],10 µM (active)
same,outcome,[2],inactive
same,outcome,[3],inactive
same,outcome,[4],inactive
same,outcome,[7],inactive
same,outcome,[6],inactive
same,outcome,[8],inactive
O=C(NC(=O)c1c(F)cccc1F)Nc1cc(Cl)c(OC(F)(F)C(F)F)c(Cl)c1,outcome,[7],inactive
ClC(Cl)=C(c1ccc(Cl)cc1)c1ccc(Cl)cc1,AC50,[1],3.8 µM (active)
same,AC50,[3],3.63 µM (active)
same,AC50,[4],3.83 µM (active)
same,AC50,[5],5.14 µM (active)
same,outcome,[7],inactive
same,AC50,[6],6.02 µM (active)
same,outcome,[8],inactive
c1ccc(-c2ccccc2)cc1,outcome,[8],inactive
NS(=O)(=O)C(F)(F)C(F)(F)C(F)(F)C(F)(F)C(F)(F)C(F)(F)C(F)(F)C(F)(F)F,AC50,[1],23.3 µM (active)
same,outcome,[1],inactive
same,outcome,[2],inactive
same,AC50,[3],15 µM (active)
same,outcome,[3],inactive
same,AC50,[4],4.59 µM (active)
same,outcome,[4],inactive
same,AC50,[5],27.6 µM (active) and 23.6 µM (active)
same,AC50,[6],24 µM (active)
same,outcome,[6],inactive
COS(=O)(=O)OC,outcome,[7],inactive
